Compound activity (PubChem)
Shown are actives, neighbours in structure and some others; about 0.5% of the full set was active somewhere.
C-LANA FP – KSHV C-LANA DNA binding inhibition; MBP-C-LANA/FAM-LBS DNA binding, fluorescence polarization; inhibition, % at 9 µM; actives 0.078% (n = 340,000); AID 504423;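 active means highest replicate inhibition at or above 60% at 9 µM, even if other replicates fall short; inactive means all replicates below 60% inhibition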;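 further: 0% = neutral control wells and 100% = 4 µM acridine orange control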
cardiac RTF act – increases calcium sensitivity of human cardiac regulated thin filaments. P19429+P45379. IANBD-labeled TnC RTF fluorescence at EC20 calcium; 0% EC20 calcium, 100% full calcium. activation, % at 7.2 µM. actives 0.24% (n = 340,000). AID 493008;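 active means activation above the mean over all tested compounds plus 3 SD, cut at about 30% in these data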;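 further: rise in fluorescence read as greater calcium sensitivity of cardiac thin filaments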
Keap1-Nrf2 PPI – Keap1-Nrf2 (human) interaction inhibition; Keap1 Kelch-Nrf2 peptide fluorescence polarization, 1536-well; Q14145; actives 0.15% (n = 340,000); inhibition, % at 9.4 µM; AID 504523; in the data active means inhibition above about 12%; inconclusive means no clear call, values can overlap the other calls; inactive means below about 7.3%;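 further: human Keap1 Kelch domain with fluorescein labeled Nrf2 9mer peptide probe; 0% = neutral control wells and 100% = peptide positive control; higher means more block of Keap1 binding to Nrf2 peptide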
Target sequence (Q14145 whole entry, looked up, the tested form may be a part): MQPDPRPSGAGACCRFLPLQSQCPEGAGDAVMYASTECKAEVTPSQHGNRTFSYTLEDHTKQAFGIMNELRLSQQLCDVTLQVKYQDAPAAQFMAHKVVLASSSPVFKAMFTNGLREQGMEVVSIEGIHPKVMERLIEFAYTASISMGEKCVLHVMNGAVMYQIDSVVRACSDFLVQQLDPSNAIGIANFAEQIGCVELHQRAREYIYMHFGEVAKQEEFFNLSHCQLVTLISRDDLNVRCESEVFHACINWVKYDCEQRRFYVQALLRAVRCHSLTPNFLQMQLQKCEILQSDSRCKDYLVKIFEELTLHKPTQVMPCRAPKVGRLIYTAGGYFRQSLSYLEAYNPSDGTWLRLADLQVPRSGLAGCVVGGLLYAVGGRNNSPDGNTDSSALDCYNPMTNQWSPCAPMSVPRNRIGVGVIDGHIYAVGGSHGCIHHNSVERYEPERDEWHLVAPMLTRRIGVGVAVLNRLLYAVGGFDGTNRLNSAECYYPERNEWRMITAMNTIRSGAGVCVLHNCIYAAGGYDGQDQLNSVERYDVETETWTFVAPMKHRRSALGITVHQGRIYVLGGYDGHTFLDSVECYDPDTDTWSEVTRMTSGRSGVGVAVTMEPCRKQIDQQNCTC
RTF Ca sens inh – cardiac RTF calcium desensitization; P19429+P45379; IANBD-labeled cardiac RTF, Ca2+ fluorescence; inhibition, % at 7.15 µM; actives 0.12% (n = 340,000); AID 493244;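 active means inhibition above the mean inhibition of all tested compounds plus 3 SD, cut at about 17% in these data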;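 further: assay run at fixed EC70 calcium of 1.6 mM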
Keap1 TSA – Keap1 (human) Kelch domain binding; shares compounds with Keap1-Nrf2 PPI; Keap1 Kelch thermal shift, delta Tm; active compounds read high; max delta Tm, degrees C; actives 8% (n = 400); AID 651823; in the data active means max delta Tm above about 0.48 degrees C
Dye-only ctr – dye artifact in Keap1 thermal shift counter-screen; shares compounds with Keap1-Nrf2 PPI; Sypro Orange dye-only thermal melt, no protein, delta Tm; top dose 26 µM; delta Tm, degrees C (no concentration beside the values); 140 tested, under 10 active;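 active means at highest dose tested, delta Tm positive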
* hit, by the source's call; i = inactive; ? = inconclusive; nt = no result shown.

SMILES | C-LANA FP | cardiac RTF act | Keap1-Nrf2 PPI | RTF Ca sens inh | Keap1 TSA | others
Cc1ccc(/C=N/NC(=O)c2nnn(-c3nonc3N)c2-c2ccc3c(c2)OCO3)s1 | 0 | -6 | 3 | 3 | nt
N#C/C(=C\c1ccc(C#N)cc1)C(=O)c1ccccc1 | 0 | 1 | 1 | 3 | nt
O=C1c2cccc3c(O)ccc(c23)C(=O)N1Cc1ccco1 | 76* | 574* | 37* | i | 0.29
Cc1ccsc1C(=O)NCc1ccc(F)cc1 | -1 | -1 | 2 | -3 | nt
Cc1ccc2nc(-c3ccccc3)cc(C(=O)NCC(c3ccco3)N(C)C)c2c1 (stereo unspecified) | 3 | -7 | -2 | -10 | nt
O=C(NCC(=O)N(c1cccnc1)C(C(=O)NC1CCCC1)c1ccccc1F)c1ccco1 (stereo unspecified) | -1 | 0 | 1 | -1 | nt
O=C1CCCC2=C1C(c1ccc(Br)cc1)c1c([nH]c(=S)[nH]c1=O)N2 (stereo unspecified) | 4 | -3 | 0 | -6 | nt
O=[N+]([O-])c1cncc([N+](=O)[O-])c1Nc1cccc(O)c1 | 27 | 1 | 35* | -9 | -0.14
CC1(C)CC(=O)C2=C(C1)OC1=C(C2)C(=O)CC(C)(C)C1 | 2 | -4 | 21* | -4 | -0.1
CN(C)CCNc1ccc2ncn3c4ccc(O)cc4c(=O)c1c23 | 114* | 170* | 38* | -185 | -0.13
NS(=O)(=O)c1ccc(N=Nc2c[nH]c(=O)c(O)c2)cc1 | 68* | 58* | 34* | -37 | 0.54* | Dye-only ctr=-26
O=C(NNC(=O)c1ccc(Br)o1)c1csc(N2CCOCC2)n1 | 27 | 7 | 46* | -11 | -0.12 | Dye-only ctr=-24
S=C1SCN(CC2CC2)CN1CC1CC1 | 33 | 4 | 33* | 4 | -0.15
O=C1[C@H](Cc2ccccc2)NCCCC[C@H](c2ccco2)N1Cc1ccccc1 | -1 | 5 | -5 | 0 | nt
O=C(Nc1ccccc1C(=O)O)c1cc(S(=O)(=O)N2CCCCC2)c(Cl)cc1Cl | 0 | -2 | -4 | 2 | nt
CCN1C(=O)/C(=C\N2CCCc3ccccc32)SC1=S | 0 | -5 | -1 | 8 | nt
COc1cc(CN(C)C(C)C(=O)Nc2ccc([N+](=O)[O-])cc2Cl)ccc1OC(F)F (stereo unspecified) | 0 | 2 | -4 | 2 | nt
c1ccc(Nc2nc3ccccc3n3nnnc23)cc1 | 12 | 3 | 24* | -12 | -0.12 | Dye-only ctr=-28
O=C1CCCc2oc3c(cc(NS(=O)(=O)c4ccc5c6c(cccc46)C(=O)N5)c4ccccc43)c21 | 0 | 2 | 24* | -2 | 1.6*
O=C(NNS(=O)(=O)c1ccc(F)cc1)c1ccc(O)cc1 | 23 | 1 | 43* | -6 | -0.17
COc1cccc(-c2noc(CCC(=O)NCCc3ccccc3)n2)c1 | -1 | 3 | -4 | -5 | nt
Cn1cccc1/C=C1/SC(=S)N(CC(=O)O)C1=O | -20 | 20 | -61 | -27 | nt
Cc1[nH]nc2c1C(CC(C)C)C(C#N)=C(N)O2 (stereo unspecified) | 28 | nt | 46* | nt | -0.17 | Dye-only ctr=-33
CCN(CC)C(=O)Cn1cnc2sc(C(=O)NCCCN3CCOCC3)c(C)c2c1=O | 3 | 3 | -5 | -4 | nt
C=CCn1c(=O)/c(=C/c2ccsc2)s/c1=C(\C#N)C(=O)NCCN1CCOCC1 | -3 | 2 | 13* | -5 | -0.15
Cc1ccc(C)c(OCCCC(=O)NC2CCCCC2)c1 | 0 | -4 | 3 | -17 | nt
N#C/C(=C\c1ccc[nH]1)C(=O)N1CCCCC1 | nt | nt | 58* | nt | -0.17
